Out of some 17,000 compounds screened, about 220 (1.3%) were called active.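 How the source made its calls: active means spot fluorescence over background significantly raised, with a chance value under 7% in all four replicate spots of the compound; inactive means the rest.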 This excerpt belongs to a sample that is enriched for actives.

For this assay, the target named is Nuclear factor NF-kappa-B p105 subunit (Homo sapiens) (UniProt P19838). As to the kind of experiment: binders of NF-kB p50 subunit, primary screen, biochemical, small molecule microarray, anti-His fluorescence (AID 624139).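 Further: probe protein is his-tagged human p50 processed subunit at 1 µg/ml.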 The following applies: anti-His fluorescence binding.
Nuclear factor NF-kappa-B p105 subunit (Homo sapiens), sequence (P19838 1-433 limits assumed): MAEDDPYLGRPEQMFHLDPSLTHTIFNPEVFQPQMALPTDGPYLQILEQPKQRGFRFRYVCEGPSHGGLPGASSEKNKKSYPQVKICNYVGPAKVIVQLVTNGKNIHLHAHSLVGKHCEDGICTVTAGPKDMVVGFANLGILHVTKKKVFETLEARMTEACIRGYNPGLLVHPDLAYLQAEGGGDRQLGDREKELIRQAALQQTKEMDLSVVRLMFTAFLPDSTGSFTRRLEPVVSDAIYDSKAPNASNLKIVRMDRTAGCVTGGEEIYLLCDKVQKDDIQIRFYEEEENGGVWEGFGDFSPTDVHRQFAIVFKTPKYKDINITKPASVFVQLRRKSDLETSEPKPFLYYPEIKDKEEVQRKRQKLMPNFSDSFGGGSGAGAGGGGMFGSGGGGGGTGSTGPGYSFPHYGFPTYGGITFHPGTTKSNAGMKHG
In the case of `COCCOC(=O)N1C(=O)[C@@]2(c3cc(C#CCC(C(=O)OC)C(=O)OC)ccc31)[C@H](c1ccc(OCCO)cc1)N1[C@H](c3ccccc3)[C@H](c3ccccc3)OC(=O)[C@H]1[C@@H]2C(=O)NC[C@H](O)c1ccccc1`, the result was inactive.
Under `C[C@@H]1CCCCO[C@@H](CN(C)Cc2ccc(Cl)c(Cl)c2)[C@@H](C)CN([C@@H](C)CO)C(=O)c2cc(NS(C)(=O)=O)ccc2O1` stands “inactive”; under `C[C@@H]1CN([C@H](C)CO)C(=O)CCCn2nncc2CO[C@@H]1CN(C)C`, “inactive”.
As for `CC1(C)CC[C@@]2(C(=O)O)C(C1)C1=CCC3[C@@]4(C)CC[C@H](O)C(C)(C)C4CC[C@@]3(C)[C@]1(C)C[C@H]2O` (some centres not stated), the compound was classed as inactive.
Under `COC(=O)C1=C[C@@H](O)[C@@H](O)[C@H](O[C@@H]2O[C@H](CO)[C@@H](O)[C@H](O)[C@H]2OC(=O)/C=C/c2ccccc2)C1` stands “inactive”; under `C[C@@H]1CN([C@@H](C)CO)C(=O)c2cc(NS(C)(=O)=O)ccc2O[C@@H](C)CCCCO[C@@H]1CN(C)S(=O)(=O)c1cn(C)cn1`, “inactive”.
With `CO[C@H]1O[C@H](CO)[C@@H](OC(=O)Nc2ccccc2)[C@H](OC(=O)Nc2ccc3c(c2)OCO3)[C@H]1OC(=O)Nc1ccc2c(c1)OCO2`, the call was inactive.
Under `C[C@@H]1CCCCO[C@H](CN(C)C(=O)Nc2ccccc2)[C@H](C)CN([C@H](C)CO)C(=O)c2cc(NC(=O)Nc3ccccc3)ccc2O1` stands “inactive”; under `C[C@H]1CN([C@@H](C)CO)C(=O)CCCn2nncc2CO[C@@H]1CN(C)Cc1ccc(Oc2ccccc2)cc1`, “inactive”.
Turning to `Cc1c(C(=O)NC(=S)NCc2cccnc2)oc2ccccc12`, the result was inactive.
Under `C=C1CCCC(C)(C(=O)OC)C1CC/C(C)=C/CCC1=CC(=O)OC1` (configuration not stated) stands “inactive”; under `CCCN(C)C[C@@H]1Oc2ncc(C#Cc3ccccc3)cc2C(=O)N([C@H](C)CO)C[C@@H]1C`, “inactive”; under `C[C@H](CO)N1C[C@H](C)[C@H](CN(C)C(=O)Nc2ccccc2C(F)(F)F)OCc2cn(nn2)CCCC1=O`, “inactive”.
`C[C@@H]1CN([C@H](C)CO)C(=O)c2cc(NS(=O)(=O)c3cccs3)ccc2O[C@@H](C)CCCCO[C@@H]1CN(C)S(=O)(=O)c1cccs1`: the compound was classed as inactive.
For the compound `CC(C)NC(=O)N(C)C[C@H]1Oc2ccc(NS(=O)(=O)c3cn(C)cn3)cc2CC(=O)N([C@@H](C)CO)C[C@H]1C`, the call was inactive.
As for `NC(=O)CSc1nnc(-c2ccccc2F)n1-c1ccccc1`, the compound was called inactive.
Under `O=C(CS(=O)(=O)c1ccccc1)Nc1ccc2c(c1)OCCO2` stands “inactive”; under `C[C@H](CO)N1C[C@H](C)[C@@H](CN(C)S(=O)(=O)c2cn(C)cn2)Oc2ccc(NS(=O)(=O)c3cn(C)cn3)cc2C1=O`, “inactive”; under `C[C@@H]1CN([C@@H](C)CO)C(=O)c2cc(NS(=O)(=O)c3cn(C)cn3)ccc2O[C@@H]1CN(C)C(=O)NC1CCCCC1`, “inactive”.
Take `C[C@@H]1CCCCO[C@@H](CN(C)Cc2ccccc2)[C@H](C)CN([C@H](C)CO)C(=O)c2cc(NS(=O)(=O)c3cccs3)ccc2O1`: the result was inactive.
As to `Cc1ccc(N(C(C)C(=O)Nc2ccc(Br)cc2F)S(C)(=O)=O)cc1C` (configuration not stated), the call was inactive.
Under `COc1ccc(NC(=O)N(C)C[C@@H]2OCCCC[C@@H](C)Oc3ccc(N(C)C)cc3C(=O)N([C@H](C)CO)C[C@@H]2C)cc1` stands “inactive”; under `CC(C)NC(=O)Nc1ccc2c(c1)C(=O)N([C@@H](C)CO)C[C@H](C)[C@@H](CN(C)C)O2`, “inactive”; under `C[C@@H]1CN([C@@H](C)CO)C(=O)Cc2cc(NC(=O)Cc3ccccc3)ccc2O[C@@H]1CN(C)C(=O)Nc1ccc2c(c1)OCO2`, “inactive”.
For `C[C@H](CO)N1C[C@H](C)[C@@H](CN(C)C(=O)NC2CCCCC2)Oc2c(NC(=O)Nc3ccc(F)cc3)cccc2C1=O`, the compound was called inactive.
Under `CC1OC(Oc2cc(O)c3c(=O)c(OC4OCC(O)C(O)C4O)c(-c4ccc(O)cc4)oc3c2)C(O)C(O)C1O` (configuration not stated) stands “inactive”; under `O=C1O[C@H](c2ccccc2)[C@H](c2ccccc2)N2[C@H]1[C@@H](C(=O)N1CCN(c3ncccn3)CC1)[C@]1(C(=O)Nc3ccccc31)[C@H]2c1ccc(OCCO)cc1`, “inactive”; under `COc1ccc(C)cc1S(=O)(=O)N(C)CC(=O)Nc1ccccc1SC`, “inactive”.
For the compound `COc1ccc(S(=O)(=O)N(C)C[C@@H]2Oc3ccc(NC(=O)Cc4ccccc4)cc3CC(=O)N([C@@H](C)CO)C[C@H]2C)cc1`, the compound was called inactive.
Under `C/C(=C/CC[C@@H](CO)[C@H]1CC[C@@]2(C)[C@@H]3CC[C@H]4C(C)(C)[C@@H](O[C@@H]5O[C@H](CO)[C@@H](O)[C@H](O)[C@H]5O)C[C@H](O)[C@@]45C[C@@]35CC[C@]12C)CO` stands “inactive”; under `C[C@H](CO)N1C[C@H](C)[C@@H](CN(C)C(=O)Nc2ccccc2)Oc2ccc(N(C)C)cc2C1=O`, “inactive”.
`C[C@@H]1CN([C@@H](C)CO)C(=O)c2cc(NC(=O)C3CCCCC3)ccc2O[C@@H](C)CCCCO[C@@H]1CN(C)C(=O)Nc1ccccc1`: the call was inactive.
Under `C[C@H](CO)N1C[C@H](C)[C@H](CN(C)C(=O)NC2CCCC2)Oc2ncc(-c3ccc(F)cc3)cc2C1=O` stands “inactive”; under `CNC[C@@H]1Oc2c(NS(C)(=O)=O)cccc2C(=O)N([C@@H](C)CO)C[C@H]1C`, “inactive”; under `COc1ccc([Si](C)(C)[C@@H]2[C@@H](CCO)O[C@]3(C(=O)N(Cc4ccccc4)c4ccc(N5CCC5=O)cc43)[C@H]2C)cc1`, “inactive”.
Under `COc1ccc(CN(C)C[C@H]2Oc3ccc(NC(=O)Cc4ccccc4)cc3CC(=O)N([C@@H](C)CO)C[C@@H]2C)cc1` stands “inactive”.
Under `COC(=O)c1c(CC[C@@H](CO)NC(=O)Nc2ncn[nH]2)oc(C(=O)Cc2ccccc2)c1C(=O)OC` stands “inactive”; under `O=C(CNS(=O)(=O)c1cccc(C(F)(F)F)c1)Nc1ccccc1F`, “inactive”.
Take `C[C@H](CO)N1C[C@H](C)[C@@H](CN(C)C)Oc2ccc(N(C)C)cc2C1=O`: the compound was called inactive.
`C[C@H](CO)N1C[C@H](C)[C@@H](CN(C)CC2CC2)Oc2ccc(NC(=O)Nc3ccccc3)cc2CC1=O`: the outcome was inactive.
Turning to `C[C@@H]1CN([C@@H](C)CO)C(=O)CCCn2cc(nn2)CO[C@H]1CN(C)S(=O)(=O)c1ccc(-n2cccn2)cc1`, the compound was called inactive.
On to `COc1ccc(CN(C)C[C@@H]2Oc3ccc(NC(=O)c4ccncc4)cc3CC(=O)N([C@H](C)CO)C[C@H]2C)cc1`, for which the outcome was inactive.

The values are drawn from PubChem BioAssay AID624139 (Broad Institute, 2012).
